Screens (PubChem BioAssay)
This excerpt belongs to a sample that is enriched for hits.
Shiga inhibitor: blocks Shiga toxin action in Vero cells. AID 2315. inhibition, % at 38.7 µM. actives 9.2% (n = 290,000). Vero cells, Shiga toxin protein synthesis inhibition reporter; in the data active = inhibition mostly above about 28%, no sharp cut-off; inactive = mostly below about 43%
Cycloheximide cs: counter-screen for Shiga toxin inhibitors: cycloheximide protein synthesis inhibition; max response, %; actives 12% (n = 300,000); cell reporter, cycloheximide protein synthesis inhibition counterscreen; in the data active = max response mostly above about 13%, no sharp cut-off; inactive = mostly below about 14%; note: read at 38.3 µM for the half of the compounds with a filed dose
AMA1 RON2 block: disrupts binding of P. falciparum AMA1 to RON2; AlphaScreen AMA1-biotinylated RON2 peptide binding; Potency, µM (highest dose often 58.2 µM), usual class: inhibitors; actives 0.2% (n = 360,000); AID 720542; note: nearly all actives have a fitted effect of over 45% in size
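AMA1 (3D7) with his tag at 25 nM final met compounds first, then biotinylated RON2 peptide at 25 nM; detection used donor plus acceptor beads, 10 µg/mL apiece, read by AlphaScreen after 30 min at room temperature.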
SARS PLP yeast: SARS-CoV PLP inhibition in yeast; S. cerevisiae expressing SARS-CoV PLpro, growth rescue; Potency, µM (series often up to 32.9 µM), usual class: activators; actives 0.19% (n = 330,000); AID 485353; calls by dose curve; note: nearly all actives have a fitted effect of over 55% in size
AmpC no deterg: blocks E. coli AmpC beta-lactamase in detergent-free assay | Potency, µM (titrated, usually from 57.1 µM), hits mostly inhibitors | AID 485341 | AmpC nitrocefin hydrolysis, absorbance 480 nm, 0.0001% Triton | actives 0.52% (n = 330,000); note: nearly all actives have a fitted effect of over 20% in size
Target sequence (P00811 whole entry, looked up): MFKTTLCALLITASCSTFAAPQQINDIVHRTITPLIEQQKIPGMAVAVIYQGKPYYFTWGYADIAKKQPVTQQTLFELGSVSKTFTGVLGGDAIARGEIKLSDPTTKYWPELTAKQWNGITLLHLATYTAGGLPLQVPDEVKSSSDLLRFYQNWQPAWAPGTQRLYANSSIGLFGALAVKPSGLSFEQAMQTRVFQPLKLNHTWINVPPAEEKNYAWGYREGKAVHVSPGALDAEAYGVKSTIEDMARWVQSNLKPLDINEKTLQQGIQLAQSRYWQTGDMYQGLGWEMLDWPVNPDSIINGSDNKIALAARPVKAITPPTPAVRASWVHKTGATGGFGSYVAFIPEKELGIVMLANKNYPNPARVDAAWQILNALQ
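20 mM phosphate pH 7.0 + 0.01% (detergent screen) or 0.0001% Triton X-100; 5.3 nM AmpC reagent; cpd preinc 15 min RT; nitrocefin (800 uM stock) to start; A480 q20 s × 4 min; Activity was normalised to no-enzyme and no-compound control wells.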
AmpC inh detg: blocks E. coli AmpC beta-lactamase in detergent assay; AmpC hydrolysis of nitrocefin, absorbance 480 nm, 0.01% Triton; actives 0.041% (n = 370,000); Potency, µM (top dose mostly 114 µM), most hits filed as inhibitors; note: nearly all actives have a fitted effect of over 25% in size
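20 mM phosphate pH 7.0 + 0.01% (detergent screen) or 0.0001% Triton X-100; 5.3 nM AmpC reagent; cpd preinc 15 min RT; nitrocefin (800 uM stock) to start; A480 q20 s × 4 min; Activity was normalised to no-enzyme and no-compound control wells.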
Of the large screens only hits and unclear results are named; the others gave an inactive call. Unless noted, calls come from the whole dose curve; as a rule, active = well fitted curve in the direction sought with a large enough effect; inconclusive = small, poorly fitted or top-dose-only effect, or another doubt; inactive = no such curve, though single readings can be large; an effect the other way counts as inactive or inconclusive.

CS(=O)(=O)C1=NSC2=NC(=O)/C(=C\c3ccc(OS(=O)(=O)c4ccccc4)cc3)C(=N)N21	Shiga inhibitor 34, Cycloheximide cs 16
COCCCN(CC(=O)O)S(=O)(=O)c1ccccc1	none
CCOc1ccc(C(=O)COc2ccc(NC(C)=O)cc2)cc1	none
Cn1c(=O)c(=O)n(C)c2cc(S(=O)(=O)CCC(=O)N3CCOCC3)ccc21	AmpC no deterg 4µM
O=C(O)COn1c(-c2ccccc2)nc2ccc([N+](=O)[O-])cc21	Shiga inhibitor 49, Cycloheximide cs 25
CC1CCN(c2ccc(-c3ccc(NC(=O)C(F)(F)F)cc3)nn2)CC1	Shiga inhibitor 40.9, Cycloheximide cs 36.2, AmpC inh detg inconclusive
NC(=O)c1sc2nc(-c3cccnc3)ccc2c1N	Shiga inhibitor 32, Cycloheximide cs 22
O=C(CN1CCCc2ccccc21)N1CCc2ccccc21	Shiga inhibitor 48, Cycloheximide cs 28
CC1(C)Cc2nc3sc(C(N)=O)c(N)c3cc2CO1	Cycloheximide cs 31
COc1ccc(C2CC(c3ccccc3)=NN2c2ccc(/C=N/NC(=O)c3ccncc3)cc2)cc1 (centres undefined)	Shiga inhibitor 28.0, Cycloheximide cs 13.9
COc1cccc(-c2nc(-c3ccccn3)no2)c1OC	Shiga inhibitor 134, Cycloheximide cs 37
Cc1cc(C)c(S(=O)(=O)N2CCN(Cc3ccc4c(c3)OCO4)CC2)cc1C	none (no result: Shiga inhibitor, Cycloheximide cs, AMA1 RON2 block, SARS PLP yeast, AmpC no deterg)
CC(=O)N(Cc1cccnc1)c1nc2cc(C)cc(C)c2s1	none (no result: Shiga inhibitor, Cycloheximide cs, AMA1 RON2 block, SARS PLP yeast, AmpC no deterg)
CCOc1ccc(NC(=O)N2CCC(C(N)=O)(N3CCCCC3)CC2)cc1	none
Cc1nc(Nc2ccccc2)sc1C(=O)c1ccccc1	Shiga inhibitor 58, Cycloheximide cs 47
CC(=O)c1cccc(OCc2cc(C(=O)N(C)Cc3ccc(C)o3)no2)c1	Shiga inhibitor 79, Cycloheximide cs 22
O=C(CN1CCOCC1)Nc1ccc2c(c1)CCC2	Cycloheximide cs 17
Cc1cc(C)cc(C(=O)Nc2nc3ccccc3[nH]2)c1	Shiga inhibitor 120.6, Cycloheximide cs 35.3
O=C1CCCC2=C1C(c1ccc(O)c(O)c1)Nc1ccc3ncccc3c12 (centres undefined)	Shiga inhibitor 33
O=c1c2ccccc2sc2ccc(C#CC3(O)CCCCC3)cc12	none (no result: Shiga inhibitor, Cycloheximide cs, SARS PLP yeast, AmpC no deterg, AmpC inh detg)
COc1ccc(CNC(=O)Cc2cccs2)cc1OC	Cycloheximide cs 28
COc1cc(O)c(C(CCN2CCCC2)c2ccc(N(C)C)cc2)c(OC)c1 (centres undefined)	AMA1 RON2 block inconclusive
COc1ccc(CNC(=O)/C=C/c2ccc(OCCCF)cc2)cc1	AmpC inh detg inconclusive
COc1ccccc1C(=O)OCC(=O)NC(=O)NC1CCCC1	none (no result: Shiga inhibitor, Cycloheximide cs)
CC(=O)c1cccc(NC(=O)NCc2ccccn2)c1	Shiga inhibitor 50, Cycloheximide cs 31
COCCCNC(=O)CN(c1cc(Cl)cc(Cl)c1)S(C)(=O)=O	none
COC(=O)CCC/C=C1/SCC(NC(=O)c2ccccc2)C1NC(C)=O (centres undefined)	none
NS(=O)(=O)c1ccc(-c2ccc(/C=N/Nc3ccc(C(=O)O)cc3)o2)cc1	Cycloheximide cs 41
O=C(CCS(=O)(=O)c1ccccc1)N1CCN(c2ccccc2)CC1	Shiga inhibitor 84, Cycloheximide cs 40
Nc1ncc([N+](=O)[O-])cc1S(=O)(=O)c1ccccc1	none (no result: Shiga inhibitor, Cycloheximide cs, SARS PLP yeast, AmpC no deterg, AmpC inh detg)
CC1=NN(c2ccccc2)C(=O)/C1=C/c1cccc(C)c1	none
Cc1cc(N/N=C/c2ccc3c(c2)OCO3)nc2ccccc12	Shiga inhibitor 79, Cycloheximide cs 47
COc1cc2ccccc2cc1C(=O)NC1CCCC1	none (no result: Shiga inhibitor, Cycloheximide cs, AmpC inh detg)
O=C(Nc1nc2ccccc2[nH]1)C1CCCC1	Shiga inhibitor 81, Cycloheximide cs 60
COc1ccc(Nc2nc(-c3c[nH]c4ccccc34)cs2)cc1	Cycloheximide cs 32
O=C(Nc1ccccc1)c1cccc2c(Br)cccc12	none
Cc1c(Nc2nc3ccccc3nc2NS(=O)(=O)c2ccccc2)c(=O)n(-c2ccccc2)n1C	none
CC(=O)c1ccc(OCC(=O)NCCC2=CCCCC2)cc1	none (no result: Shiga inhibitor, Cycloheximide cs, SARS PLP yeast, AmpC no deterg, AmpC inh detg)
Cc1ccc(CN/C=C/C(=O)c2ccc(Br)cc2)cc1	Shiga inhibitor 60, Cycloheximide cs 37, AmpC inh detg inconclusive
CSCCNC(=O)C1(C)CCN1C(=O)C/C=C/c1ccccc1 (centres undefined)	none (no result: Shiga inhibitor, Cycloheximide cs, SARS PLP yeast, AmpC no deterg, AmpC inh detg)
CCN(CC)S(=O)(=O)c1ccc(/C=C/C(=O)NC2CCCCC2)cc1	AmpC inh detg inconclusive
CCCN(Cc1ccccc1)C(=S)Nc1ccc(F)cc1	none
CCCc1ccc(OCc2ccc(C(=O)NN)o2)c(OC)c1	Shiga inhibitor 41.0, Cycloheximide cs 22.2
O=C1CCCN1S(=O)(=O)c1ccccc1	none
O=C(COc1ccccc1)N/N=C/c1ccc([N+](=O)[O-])o1	Cycloheximide cs 10.9
COc1ccccc1C1CC(c2ccc(Cl)cc2Cl)Nc2nc(N)nn21 (centres undefined)	none
COc1ccc(C(=O)CSc2ccc(-c3ccccc3)nn2)cc1	AmpC inh detg inconclusive
CCC(=O)N1CCN(c2nc(CC)nc3sc4c(c23)CCCC4)CC1	none
CC(NCC(=O)Nc1ccccc1C(=O)NC1CC1)c1ccc(Cl)cc1 (centres undefined)	none (no result: Shiga inhibitor, Cycloheximide cs, SARS PLP yeast, AmpC no deterg, AmpC inh detg)
CCCc1ccc(OCc2ccc(C(=O)OC)o2)c(OC)c1	Shiga inhibitor 146.2, Cycloheximide cs 76.3
CC(c1ccccc1)N1C(=O)c2ccc(C(=O)Nc3ccccc3C(=O)O)cc2C1=O (centres undefined)	none
Cc1csc(CN(C)C(=O)C2CCC(=O)N(CCCc3ccccc3)C2)n1 (centres undefined)	none
Nc1c(-c2ccccc2)cnc2cc(-c3ccccc3)nn12	Shiga inhibitor 36, Cycloheximide cs 24
CNC(=S)N/N=C/c1ccc(-c2ccc(C(=O)O)cc2)o1	Shiga inhibitor 56, Cycloheximide cs 23
Cc1ccc(NC(=O)[C@H](NC(=O)[C@@H]2Cc3ccccc3CN2)c2ccccc2)cc1C	Cycloheximide cs 17.4
COc1ccc(-c2ccc(-c3nnc(-c4ccncc4)o3)cc2)cc1	none (no result: AMA1 RON2 block)
CC(=O)c1cccc2c(O)c(C3=Nc4ccccc4C3=O)[nH]c12	Shiga inhibitor 89, Cycloheximide cs 48, AMA1 RON2 block inconclusive, AmpC inh detg inconclusive
O=C(COc1ncnc2ccccc12)NCc1ccco1	none
CC(=O)N1CCN(CC(O)COc2ccc(Br)cc2)CC1 (centres undefined)	AMA1 RON2 block inconclusive
Cc1cc2nc(-c3cccnc3SCC(=O)NC(C)C)[nH]c2cc1C	Shiga inhibitor 65.7, Cycloheximide cs 79.5
COC(=O)Cc1c(O)ccn(CCc2c[nH]c3ccccc23)c1=O	none
COc1cc(/C=N/NC(=O)c2cc(-c3cccs3)nc3ccccc23)ccc1O	Shiga inhibitor 45
O=c1c2ccccc2nc(N/N=C/c2ccc(O)cc2)n1O	none
N#C/C(=C/c1ccc(C(=O)O)cc1)C(=O)Nc1ccccc1	none
